Data on 40 targets can be found in the supplement of paper PMC12819154, “High-throughput peptide-centric local stability assay extends protein–ligand identification to membrane proteins, tissues and bacteria” (Nature Structural & Molecular Biology, 2025).
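Further: lysate desalted by size exclusion to strip endogenous ATP, peptide intensities built from DIA-NN precursor signals, and peptides missing any value discarded before comparison.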

Chain of UniProt P0ADM4 (P0ADM4 whole entry): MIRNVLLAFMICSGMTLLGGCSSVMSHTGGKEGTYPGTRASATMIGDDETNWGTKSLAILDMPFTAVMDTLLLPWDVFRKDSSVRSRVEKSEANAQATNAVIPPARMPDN
Chain of UniProt P08957 (P08957 whole entry): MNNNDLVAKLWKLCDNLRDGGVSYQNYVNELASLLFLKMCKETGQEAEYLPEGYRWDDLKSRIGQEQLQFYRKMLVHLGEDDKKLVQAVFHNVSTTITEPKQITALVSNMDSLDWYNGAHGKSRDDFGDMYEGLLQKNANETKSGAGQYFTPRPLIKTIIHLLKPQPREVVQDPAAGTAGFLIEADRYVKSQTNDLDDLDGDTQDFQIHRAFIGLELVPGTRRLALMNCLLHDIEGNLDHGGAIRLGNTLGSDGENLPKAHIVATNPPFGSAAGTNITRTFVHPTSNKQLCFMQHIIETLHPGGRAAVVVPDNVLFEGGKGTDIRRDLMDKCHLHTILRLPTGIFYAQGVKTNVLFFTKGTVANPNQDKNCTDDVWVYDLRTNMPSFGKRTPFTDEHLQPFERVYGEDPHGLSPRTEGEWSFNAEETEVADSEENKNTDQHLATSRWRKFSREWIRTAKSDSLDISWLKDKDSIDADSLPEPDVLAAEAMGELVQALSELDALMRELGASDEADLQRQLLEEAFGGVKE
Chain of UniProt P21893 (P21893 whole entry): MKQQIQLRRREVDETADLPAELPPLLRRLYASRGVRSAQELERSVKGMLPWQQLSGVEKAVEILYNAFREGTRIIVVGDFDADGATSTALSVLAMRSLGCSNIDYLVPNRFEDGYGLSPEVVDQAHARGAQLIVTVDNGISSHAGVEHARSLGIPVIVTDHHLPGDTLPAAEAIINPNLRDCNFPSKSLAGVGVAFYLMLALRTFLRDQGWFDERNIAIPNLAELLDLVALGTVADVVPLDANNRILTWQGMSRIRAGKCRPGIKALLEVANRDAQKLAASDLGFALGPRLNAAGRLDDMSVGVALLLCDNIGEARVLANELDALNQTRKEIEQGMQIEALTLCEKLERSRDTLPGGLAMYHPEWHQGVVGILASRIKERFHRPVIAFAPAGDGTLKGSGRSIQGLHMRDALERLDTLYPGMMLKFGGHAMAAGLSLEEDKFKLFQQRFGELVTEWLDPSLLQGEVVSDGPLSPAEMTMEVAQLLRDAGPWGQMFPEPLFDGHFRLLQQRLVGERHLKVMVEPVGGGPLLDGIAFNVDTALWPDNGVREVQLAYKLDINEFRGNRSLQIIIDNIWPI
Chain of UniProt P0A9J4 (P0A9J4 whole entry): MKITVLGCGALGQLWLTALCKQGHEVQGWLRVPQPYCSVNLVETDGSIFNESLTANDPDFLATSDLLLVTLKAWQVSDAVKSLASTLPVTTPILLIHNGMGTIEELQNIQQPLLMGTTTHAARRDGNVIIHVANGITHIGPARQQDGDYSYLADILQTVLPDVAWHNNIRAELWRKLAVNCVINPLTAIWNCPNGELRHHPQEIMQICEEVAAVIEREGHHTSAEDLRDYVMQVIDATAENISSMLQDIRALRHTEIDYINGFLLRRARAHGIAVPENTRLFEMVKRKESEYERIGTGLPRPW
Chain of UniProt P25741 (P25741 whole entry): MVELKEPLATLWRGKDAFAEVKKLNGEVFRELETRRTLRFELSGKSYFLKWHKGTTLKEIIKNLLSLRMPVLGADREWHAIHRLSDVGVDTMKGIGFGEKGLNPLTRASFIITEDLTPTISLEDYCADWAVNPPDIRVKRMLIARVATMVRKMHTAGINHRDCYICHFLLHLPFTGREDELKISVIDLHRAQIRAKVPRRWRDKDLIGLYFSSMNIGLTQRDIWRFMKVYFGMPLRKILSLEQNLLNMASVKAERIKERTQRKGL
Chain of UniProt P27300 (P27300 whole entry): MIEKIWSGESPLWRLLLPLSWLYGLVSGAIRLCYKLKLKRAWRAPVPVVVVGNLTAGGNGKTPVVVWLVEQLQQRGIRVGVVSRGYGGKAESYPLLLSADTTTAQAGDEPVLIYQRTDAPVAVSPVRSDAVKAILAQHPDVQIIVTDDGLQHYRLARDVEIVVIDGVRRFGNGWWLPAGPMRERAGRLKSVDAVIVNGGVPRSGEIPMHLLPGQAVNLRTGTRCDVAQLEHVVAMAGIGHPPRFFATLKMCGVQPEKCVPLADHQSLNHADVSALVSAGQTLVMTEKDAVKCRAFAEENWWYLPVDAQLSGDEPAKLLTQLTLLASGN
Chain of UniProt P23836 (P23836 whole entry): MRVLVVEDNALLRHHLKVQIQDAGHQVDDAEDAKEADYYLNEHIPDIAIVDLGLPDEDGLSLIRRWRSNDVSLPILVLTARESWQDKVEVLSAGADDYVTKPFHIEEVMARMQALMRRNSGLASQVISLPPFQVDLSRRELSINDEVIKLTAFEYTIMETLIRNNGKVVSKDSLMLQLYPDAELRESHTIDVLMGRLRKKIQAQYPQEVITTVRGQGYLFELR
Chain of UniProt P00805 (P00805 whole entry): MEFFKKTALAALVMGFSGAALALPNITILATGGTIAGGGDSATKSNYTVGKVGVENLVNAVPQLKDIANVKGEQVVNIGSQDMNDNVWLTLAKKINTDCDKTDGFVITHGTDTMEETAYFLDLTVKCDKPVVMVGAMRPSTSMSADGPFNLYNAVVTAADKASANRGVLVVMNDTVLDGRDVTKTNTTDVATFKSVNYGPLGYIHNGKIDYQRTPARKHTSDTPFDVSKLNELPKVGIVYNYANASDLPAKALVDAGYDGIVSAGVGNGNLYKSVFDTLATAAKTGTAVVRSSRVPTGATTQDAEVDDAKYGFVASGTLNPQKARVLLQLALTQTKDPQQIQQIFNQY
Chain of UniProt P76187 (P76187 whole entry): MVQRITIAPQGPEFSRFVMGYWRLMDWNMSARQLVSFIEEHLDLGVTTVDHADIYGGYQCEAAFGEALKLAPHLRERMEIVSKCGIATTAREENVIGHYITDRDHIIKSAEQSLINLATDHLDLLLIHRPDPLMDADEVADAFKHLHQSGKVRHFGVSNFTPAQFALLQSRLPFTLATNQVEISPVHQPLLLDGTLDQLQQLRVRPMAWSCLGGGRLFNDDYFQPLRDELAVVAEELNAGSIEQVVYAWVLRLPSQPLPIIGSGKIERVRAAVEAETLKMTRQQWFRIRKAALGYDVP
Chain of UniProt P00393 (P00393 whole entry): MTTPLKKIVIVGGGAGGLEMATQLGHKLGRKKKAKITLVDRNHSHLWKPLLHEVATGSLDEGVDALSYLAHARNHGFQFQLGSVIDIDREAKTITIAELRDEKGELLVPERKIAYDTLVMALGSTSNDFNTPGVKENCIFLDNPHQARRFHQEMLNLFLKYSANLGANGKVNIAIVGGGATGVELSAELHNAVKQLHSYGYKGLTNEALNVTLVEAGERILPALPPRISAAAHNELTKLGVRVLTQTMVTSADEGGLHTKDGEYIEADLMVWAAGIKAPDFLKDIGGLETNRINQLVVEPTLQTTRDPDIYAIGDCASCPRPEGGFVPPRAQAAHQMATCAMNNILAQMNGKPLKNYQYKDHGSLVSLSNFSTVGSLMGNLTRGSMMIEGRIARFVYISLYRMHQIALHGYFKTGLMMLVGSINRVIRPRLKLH
Chain of UniProt P25742 (P25742 whole entry): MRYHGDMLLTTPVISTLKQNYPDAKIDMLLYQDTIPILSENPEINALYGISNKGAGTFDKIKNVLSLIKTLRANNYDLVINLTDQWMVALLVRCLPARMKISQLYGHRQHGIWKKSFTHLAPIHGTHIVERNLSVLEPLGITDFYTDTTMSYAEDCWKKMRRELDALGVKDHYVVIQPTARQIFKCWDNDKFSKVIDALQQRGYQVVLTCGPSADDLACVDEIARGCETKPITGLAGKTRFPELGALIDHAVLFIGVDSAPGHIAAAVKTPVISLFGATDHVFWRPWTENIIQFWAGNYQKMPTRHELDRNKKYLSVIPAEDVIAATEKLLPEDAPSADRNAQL
Chain of UniProt P07013 (P07013 whole entry): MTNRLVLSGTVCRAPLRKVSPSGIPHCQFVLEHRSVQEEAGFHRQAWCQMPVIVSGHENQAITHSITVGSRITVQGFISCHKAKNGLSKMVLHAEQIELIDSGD
Chain of UniProt P0C0L2 (P0C0L2 whole entry): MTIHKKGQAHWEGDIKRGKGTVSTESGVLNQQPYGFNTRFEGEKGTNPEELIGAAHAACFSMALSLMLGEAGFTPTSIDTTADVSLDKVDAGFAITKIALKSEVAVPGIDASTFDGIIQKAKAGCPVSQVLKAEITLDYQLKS
Chain of UniProt P31455 (P31455 whole entry): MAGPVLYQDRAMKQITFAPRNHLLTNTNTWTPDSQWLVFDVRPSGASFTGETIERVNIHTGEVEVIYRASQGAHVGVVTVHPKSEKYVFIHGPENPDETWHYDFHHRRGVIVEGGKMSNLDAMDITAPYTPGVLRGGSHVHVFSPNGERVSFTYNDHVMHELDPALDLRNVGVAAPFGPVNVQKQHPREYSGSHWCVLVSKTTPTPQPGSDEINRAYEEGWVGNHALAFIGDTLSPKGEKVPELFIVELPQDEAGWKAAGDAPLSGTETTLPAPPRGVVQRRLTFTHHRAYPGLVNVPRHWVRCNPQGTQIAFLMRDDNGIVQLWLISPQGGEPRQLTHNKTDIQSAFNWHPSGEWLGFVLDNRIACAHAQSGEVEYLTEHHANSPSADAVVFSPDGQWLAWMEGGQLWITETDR
Chain of UniProt P76116 (P76116 whole entry): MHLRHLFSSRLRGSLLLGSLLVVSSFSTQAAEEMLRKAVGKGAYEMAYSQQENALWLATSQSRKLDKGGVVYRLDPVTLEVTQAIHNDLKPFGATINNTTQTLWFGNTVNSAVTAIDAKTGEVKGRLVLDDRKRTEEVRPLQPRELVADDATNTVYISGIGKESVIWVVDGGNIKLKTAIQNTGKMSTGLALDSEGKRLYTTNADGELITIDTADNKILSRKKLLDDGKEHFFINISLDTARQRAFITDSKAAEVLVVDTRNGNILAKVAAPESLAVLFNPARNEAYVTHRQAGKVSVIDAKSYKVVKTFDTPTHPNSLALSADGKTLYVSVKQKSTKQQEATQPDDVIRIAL

Compound in this assay: Nc1ncnc2c1ncn2[C@@H]1O[C@H](COP(=O)(O)OP(=O)(O)OP(=O)(O)O)[C@@H](O)[C@H]1O [adenosine 5'-triphosphate]
The assay can be described thus: log2 fold change of tryptic peptide abundance, ligand vs vehicle (limited proteolysis) (log2 ratio); higher = more trypsin-susceptible (destabilized). As to conditions: ligand concentration: 5 mM; sample: E. coli desalted lysate; replicate design: treated before aliquoting. The procedure:
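HT-PELSA: desalted E. coli K-12 BW25113 lysate (with 12 mM MgCl2) incubated with 5 mM ATP (pH 7) or water for 30 min at 25 C, then a 4 min trypsin pulse at 22 C. Peptides were quantified by DIA-MS (4 replicates). Value is the peptide log2 fold change (treated/control); negative = stabilized. Scale: negative = ligand-stabilized region.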
With “UniProt P21893 (peptide sequence: DCNFPSK, peptide start residue: 181)”, the log2 fold change is -0.813.

In the case of “UniProt P15038 (peptide sequence: LHTEDITAR, peptide start residue: 265)”, the log2 fold change was -2.37.

“UniProt P00903 (peptide sequence: GLANPLTVTR, peptide start residue: 117)”: the log2 fold change is -0.376.

Take “UniProt P02358 (peptide sequence: TKHAVTEASPMVK, peptide start residue: 92)”: the log2 fold change was found to be 0.374. Turning to “UniProt P0ADM4 (peptide sequence: EGTYPGTR, peptide start residue: 32)”, the log2 fold change was -0.36.

Take “UniProt P14375 (peptide sequence: LNVVAIEVPSLR, peptide start residue: 302)”: the log2 fold change was -1.45. For “UniProt P0ACP7 (peptide sequence: TRFVAEETR, peptide start residue: 25)”, the log2 fold change is 1.38.

As to “UniProt P31808 (peptide sequence: TGMTFDAQPGR, peptide start residue: 236)”, the log2 fold change is -0.533.

Turning to “UniProt P25741 (peptide sequence: LSDVGVDTMK, peptide start residue: 84)”, the log2 fold change is -0.922.

For the target “UniProt P07821 (peptide sequence: TLLHPLSLTFPAGK, peptide start residue: 25)”, the log2 fold change is -1.16.

Regarding “UniProt P14294 (peptide sequence: VQTPVLGLVVR, peptide start residue: 198)”, the log2 fold change was -0.642. As for “UniProt P76085 (peptide sequence: QLGGDASGCSLR, peptide start residue: 198)”, the log2 fold change was -1.23. The same measure for “UniProt P00393 (peptide sequence: ISAAAHNELTK, peptide start residue: 228)”: -0.559; for “UniProt P27300 (peptide sequence: SVDAVIVNGGVPR, peptide start residue: 190)”: -2.1. The same measure for “UniProt P32684 (peptide sequence: ITLVQGLNR, peptide start residue: 179)”: 0.498. The same measure for “UniProt P0A9J4 (peptide sequence: HTEIDYINGFLLRR, peptide start residue: 254)”: 0.895; for “UniProt P00805 (peptide sequence: SVFDTLATAAK, peptide start residue: 274)”: 0.366; for “UniProt P77376 (peptide sequence: VGLIGYGYASK, peptide start residue: 7)”: -1.01. In the case of “UniProt P76116 (peptide sequence: NEAYVTHR, peptide start residue: 284)”, the log2 fold change was -0.872. With “UniProt P0A9L8 (peptide sequence: FAAQAVMGSAK, peptide start residue: 203)”, the log2 fold change was -0.702. The same measure for “UniProt P00887 (peptide sequence: YPVTPGVATHVTDSRR, peptide start residue: 25)”: -0.488; for “UniProt P76556 (peptide sequence: IAFVGSVGAGK, peptide start residue: 4)”: -0.693. The same measure for “UniProt P31455 (peptide sequence: AYPGLVNVPR, peptide start residue: 290)”: -1.05. The same measure for “UniProt P23836 (peptide sequence: VLVVEDNALLR, peptide start residue: 3)”: 0.563; for “UniProt P28631 (peptide sequence: YLLCQQPQGHK, peptide start residue: 47)”: -0.546; for “UniProt P0AEC3 (peptide sequence: FTQQGQVTVR, peptide start residue: 413)”: -2.53. Turning to “UniProt P23865 (peptide sequence: VRLEILPAGK, peptide start residue: 315)”, the log2 fold change is 1.04. For the target “UniProt P25535 (peptide sequence: LADTLPGVKPQLIR, peptide start residue: 374)”, the log2 fold change was found to be 0.527. Turning to “UniProt P08957 (peptide sequence: SRIGQEQLQFYR, peptide start residue: 61)”, the log2 fold change is 1.09. On to “UniProt P04994 (peptide sequence: TGAALHDILHVLK, peptide start residue: 149)”, for which the log2 fold change was found to be 0.643.

On to “UniProt P30750 (peptide sequence: TVFGNVALPLELDNTPKDEVKR, peptide start residue: 98)”, for which the log2 fold change was 0.668. The same measure for “UniProt P77544 (peptide sequence: QIQAWLR, peptide start residue: 104)”: 0.878. The same measure for “UniProt P07013 (peptide sequence: LVLSGTVCR, peptide start residue: 5)”: -0.606; for “UniProt P0C0L2 (peptide sequence: GQAHWEGDIKR, peptide start residue: 7)”: -0.717. Regarding “UniProt P31660 (peptide sequence: SGNDLHYR, peptide start residue: 38)”, the log2 fold change came to 1.29. The same measure for “UniProt P10908 (peptide sequence: VDAGSWYSK, peptide start residue: 79)”: -0.858; for “UniProt P30958 (peptide sequence: FANWPVR, peptide start residue: 673)”: -0.413. As for “UniProt P76187 (peptide sequence: HFGVSNFTPAQFALLQSR, peptide start residue: 154)”, the log2 fold change was -0.944. The same measure for “UniProt P25742 (peptide sequence: SFTHLAPIHGTHIVER, peptide start residue: 116)”: -1.07; for “UniProt P0A9P6 (peptide sequence: RFMKEPQEVR, peptide start residue: 200)”: -2.4.
